# Reference: PubChem BioAssay (NCI)
# The panel holds about 83,000 compounds, 20% with a hit somewhere; the sample as a whole holds those more often.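 Assay: single dose, 48 h. Readout: percent growth (0 = no net growth; negative = cell death). Active: <10.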 Values without a mark were called inactive. The source made the active and inactive calls.
# Assays:
# Assay in all cases: NCI-60 one-dose screen, 48 h (100 = growth as untreated, 0 = no growth, -100 = all killed)
# Details in all cases: 10 µM unless noted
# [1] = tested on: NCI-H23 lung
# [2] = tested on: NCI-H226 lung
# [3] = tested on: NCI-H322M lung
# [4] = tested on: NCI-H460 lung
# [5] = tested on: HOP-92 NSCLC
# [6] = tested on: NCI-H522 lung
# [7] = tested on: A549/ATCC NSCLC
# [8] = tested on: 786-0 renal
# [9] = tested on: COLO 205 colon
# [10] = tested on: DU-145 prostate
# [11] = tested on: K-562 leukemia
# [12] = tested on: MALME-3M melanoma
# [13] = tested on: MDA-MB-231 breast
# [14] = tested on: RXF 393 renal
# [15] = tested on: SF-268 CNS
# [16] = tested on: SF-295 CNS
# [17] = tested on: SF-539 CNS
# [18] = tested on: UACC-257 melanoma
# [19] = tested on: M14 melanoma
# [20] = tested on: HOP-62 NSCLC
Structure (SMILES),growth [1],growth [2],growth [3],growth [4],growth [5],growth [6],growth [7],growth [8],growth [9],growth [10],growth [11],growth [12],growth [13],growth [14],growth [15],growth [16],growth [17],growth [18],growth [19],growth [20]
COc1ccc(/C=C2\COc3ccc(O)cc3C2=O)c(OC)c1OC,89.5%,99%,95.8%,84.8%,102%,55.6%,92.4%,87.7%,102%,46.2%,17.7%,78.2%,82.9%,111%,93.4%,98.3%,81.6%,97.2%,86%,–
O=C(c1cc2ccccc2o1)c1nn(-c2ccccc2)/c(=N/N=Cc2cn(-c3ccccc3)nc2-c2cc3ccccc3oc2=O)s1,99.4%,99.4%,92%,106%,73.2%,88%,106%,103%,117%,103%,78.2%,98.9%,86.2%,107%,96.8%,104%,98.4%,103%,97.8%,97.6%
Fc1cc2c(cc1Cl)N(c1ncnc3ccc(-c4cnc5[nH]ncc5c4)cc13)CC2,73.3%,49.5%,52.1%,54.7%,34.5%,55.9%,44%,65%,79.2%,56.2%,77.5%,77.3%,52.7%,38.5%,57.3%,72.9%,68.2%,86.3%,85.5%,–
Cc1ccc(C(C(N)=O)C(C(N)=O)c2ccccc2)cc1 (stereo unspecified),111%,109%,121%,112%,99.5%,102%,95.3%,102%,115%,111%,90.9%,129%,123%,104%,104%,114%,119%,102%,108%,–
COc1cc(-c2csc(NC(=O)c3cc(-n4cnc(C)c4)cc(C(F)(F)F)c3)n2)cc(OC)c1OC,61.2%,58%,67%,33.8%,6.13% (active),38.5%,60.2%,60.2%,84.9%,56.4%,26.8%,67.7%,61.3%,66.7%,68.6%,57.9%,90.9%,81.9%,66.7%,–
O=C(c1ccc(-c2nc(CSc3nc4ccccc4s3)no2)cc1)N1CCSCC1,52.9%,68.4%,100%,69.6%,66.4%,19.7%,52.1%,90.6%,87.8%,81.9%,36.6%,66.3%,64.6%,110%,77.1%,40.6%,80.3%,35.7%,79.9%,–
COC(=O)c1c2c(c(C)[n+]([O-])c1C)C(=O)C=C(NCc1ccc(OC)cc1)C2=O,-38.8% (active),-8.68% (active),-6.26% (active),-3.91% (active),-35.3% (active),-19.5% (active),-18.4% (active),3.11% (active),-54% (active),-83.7% (active),0.821% (active),-97.4% (active),-6.3% (active),-32.7% (active),-22.4% (active),-62.5% (active),-80.7% (active),-77% (active),-84.6% (active),3.79% (active)
CC(=O)[C@@H]1CCC=C2CC[C@]3(C)[C@@H](CC[C@@H]4[C@@]5(C)CCCNC(C)(C)[C@@H]5CC[C@]43C)[C@H]21,-58.8% (active),23.2%,-42.3% (active),-34.6% (active),-32.5% (active),-74.1% (active),-78.1% (active),-89.5% (active),-81% (active),-36.8% (active),-44.6% (active),-56.1% (active),-76.5% (active),-91.9% (active),12.3%,-84.7% (active),9.45% (active),-67.4% (active),-82.1% (active),-63.5% (active)
COc1ccc(-c2nc3c(c(-c4ccccc4)nn3-c3ccccc3)c(-c3ccc(N4CCOCC4)cc3)c2C#N)cc1,94%,102%,102%,97.4%,99.4%,103%,103%,82.4%,124%,106%,96.9%,103%,107%,38.6%,112%,91.6%,85.9%,101%,101%,–
CC1(C)c2[nH]c3ccccc3c2C[C@]2(C)[C@H]3CC=C4[C@@H]5C[C@@](C)(C(N)=O)CC[C@]5(C)CC[C@@]4(C)[C@]3(C)CC[C@@H]12,51.2%,60.4%,76.1%,52.6%,80.6%,52.5%,53.6%,74.5%,58.9%,74%,29.9%,68%,65.8%,77.4%,73.2%,53.6%,80.9%,52.5%,54.6%,79.5%
Cc1ccc2c(n1)C(=O)c1[nH]c3ccccc3c1C2=O,-33.8% (active),55.7%,31.8%,-50.6% (active),78%,59.7%,-14.4% (active),78.1%,23.9%,-86.1% (active),44.9%,-80.4% (active),32.1%,62.7%,66.3%,0.15% (active),43%,13.7%,-39.9% (active),39.5%
N#CC1=C(c2ccc(Cl)cc2)Nc2c(c(-c3ccc(Cl)cc3)nn2-c2ccccc2)C12C(=O)Nc1ccc(Cl)cc12 (stereo unspecified),42.3%,67%,83.3%,35.5%,-3.13% (active),25.7%,31%,59.1%,51%,76.6%,24.3%,77%,50.1%,21.3%,38.2%,23.2%,74.2%,63.4%,41.9%,–
CC(C)=NNc1ccccn1,68%,40.9%,19.4%,30%,40.4%,25.5%,35.1%,61.7%,3.92% (active),48.4%,59.2%,48.5%,36.4%,69.8%,43.7%,67.6%,43.5%,11.9%,35.8%,–
CCCNC(=O)Oc1ccc(/C(=C(/C)Cc2ccc(OC)cc2)c2ccc(OCCCN(C)C)cc2)cc1,82.4%,94.7%,88.3%,73.3%,51.7%,78.5%,77.6%,92%,71.6%,94.9%,15.3%,82.9%,89.9%,74.7%,84%,88.2%,97.8%,99.2%,71.8%,101%
CCOC(=O)c1cc(-c2ccc([N+](=O)[O-])cc2)n(-c2ccc(C(=O)O)c(O)c2)c1C,58.8%,83.5%,103%,65.2%,49.6%,9.5% (active),47.7%,71.3%,99.1%,88.6%,45.1%,80.6%,80.7%,39%,85.8%,69.8%,85.4%,46.2%,90%,–
